# IDE exosite FP – exo-site inhibitors of human insulin-degrading enzyme; actives 6.3% (n = 17,000); purified IDE, FL-6b probe fluorescence polarization; active compounds read low; z-score at 20 µM; P14735; AID 1259349;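 active = z-score of -3 or lower, meaning strong loss of probe binding signal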;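 note: His-tagged human IDE residues 42-1019 made in E. coli with 30 nM FL-6b probe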
# Target sequence (P14735 42-1019 limits assumed): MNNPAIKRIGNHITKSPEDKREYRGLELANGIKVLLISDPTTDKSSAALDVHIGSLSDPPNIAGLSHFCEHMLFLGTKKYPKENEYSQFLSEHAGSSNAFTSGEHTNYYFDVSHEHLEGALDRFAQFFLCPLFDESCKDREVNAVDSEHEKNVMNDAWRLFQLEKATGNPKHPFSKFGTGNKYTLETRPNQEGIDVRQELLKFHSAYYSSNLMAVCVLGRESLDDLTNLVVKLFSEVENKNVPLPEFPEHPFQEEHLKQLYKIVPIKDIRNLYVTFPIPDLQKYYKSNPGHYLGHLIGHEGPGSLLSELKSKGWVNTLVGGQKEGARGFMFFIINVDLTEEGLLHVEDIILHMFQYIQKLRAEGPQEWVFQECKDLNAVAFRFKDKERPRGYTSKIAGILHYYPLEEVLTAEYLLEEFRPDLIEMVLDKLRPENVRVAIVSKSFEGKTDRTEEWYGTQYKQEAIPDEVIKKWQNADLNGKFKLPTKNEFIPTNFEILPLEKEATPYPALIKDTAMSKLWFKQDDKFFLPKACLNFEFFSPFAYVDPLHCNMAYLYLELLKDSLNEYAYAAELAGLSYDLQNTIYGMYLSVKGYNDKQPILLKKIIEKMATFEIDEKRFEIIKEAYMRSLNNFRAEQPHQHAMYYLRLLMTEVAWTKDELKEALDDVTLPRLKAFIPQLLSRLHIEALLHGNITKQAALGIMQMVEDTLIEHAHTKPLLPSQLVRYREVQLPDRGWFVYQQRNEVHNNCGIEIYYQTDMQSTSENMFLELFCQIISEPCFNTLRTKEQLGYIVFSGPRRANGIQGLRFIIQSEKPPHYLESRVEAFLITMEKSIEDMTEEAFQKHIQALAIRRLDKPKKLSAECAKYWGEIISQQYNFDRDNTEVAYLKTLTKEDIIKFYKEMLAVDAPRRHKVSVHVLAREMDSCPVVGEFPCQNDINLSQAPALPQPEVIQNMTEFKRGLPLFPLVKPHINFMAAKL
# * hit, by the source's call. The full list was thinned out, with hits kept by preference.
SMILES,IDE exosite FP
O=C(Cc1ccccn1)N1CCCCN2[C@H](CO)[C@H](c3ccc(C#Cc4ccccc4)cc3)[C@H]2C1,-9.5*
COc1cccc(-c2ccc([C@@H]3[C@@H](CO)N4CCCCN(C(=O)Cc5ccncc5)C[C@@H]34)cc2)c1,-2.3
O=C(Cc1ccncc1)N1CCCCN2[C@H](CO)[C@H](c3ccc(-c4ccncc4)cc3)[C@@H]2C1,4.8
O=C(Cc1cccnc1)N1CCCCN2[C@H](CO)[C@H](c3ccc(/C=C/c4ccccc4)cc3)[C@H]2C1,-11*
O=C(Cc1ccccn1)N1CCCCN2[C@H](CO)[C@@H](c3ccc(-c4ccc(F)cc4)cc3)[C@H]2C1,4.4
O=C(Cc1ccccc1)N1CC2(C1)[C@H](c1ccccc1)[C@@H](CO)N2Cc1cccc(Cl)c1,-0.62
O=C(Cc1ccccn1)N1CCCCN2[C@@H](CO)[C@H](c3ccc(-c4ccccc4)cc3)[C@@H]2C1,1.9
COc1ccc(C#Cc2ccc([C@@H]3[C@H](CO)N4CCCCN(C(=O)Cc5ccncc5)C[C@@H]34)cc2)cc1,3.8
COc1ccc(-c2ccc([C@H]3[C@H]4CN(C(=O)Cc5ccccc5)CCCCN4[C@H]3CO)cc2)cc1,2.8
O=C(Cc1ccccc1)N1CCCCN2[C@H](CO)[C@H](c3ccc(C#CC4(O)CCCC4)cc3)[C@@H]2C1,1.7
COc1ccc(C#Cc2ccc([C@@H]3[C@@H](CO)N4CCCCN(C(=O)Cc5cccnc5)C[C@H]34)cc2)cc1,-1.2
O=C(Cc1ccccn1)N1CCCCN2[C@H](CO)[C@@H](c3ccc(-c4ccccc4F)cc3)[C@@H]2C1,-4.7*
O=C(Cc1ccncc1)N1CCCCN2[C@@H](CO)[C@@H](c3ccc(C#Cc4ccccc4F)cc3)[C@@H]2C1,-5.4*
O=C(Cc1ccccn1)N1CCCCN2[C@H](CO)[C@@H](c3ccc(-c4ccccc4)cc3)[C@H]2C1,-0.097
N#Cc1cccc(-c2ccc([C@@H]3[C@@H](CO)N4CCCCN(C(=O)Cc5ccccc5)C[C@@H]34)cc2)c1,3.1
c1cncc(-c2ccc(C3[C@H]4CNC[C@@H]3N4CC3CC3)cc2)c1 (stereo partly specified),-0.89
O=C(Cc1cccnc1)N1CCCCN2[C@H](C1)[C@@H](c1ccc(/C=C/c3ccccc3)cc1)[C@@H]2CO,-9.2*
CC(C)CC#Cc1ccc([C@H]2[C@@H](CO)N3CCCCN(C(=O)Cc4ccccn4)C[C@H]23)cc1,2.8
CC(C)CC#Cc1ccc([C@@H]2[C@@H](CO)N3CCCCN(C(=O)Cc4ccccn4)C[C@H]23)cc1,5.9
O=C(Cc1ccccn1)N1CCCCN2[C@H](C1)[C@@H](c1ccc(-c3ccc(F)cc3)cc1)[C@@H]2CO,4.4
O=C(Cc1ccccc1)N1CCCCN2[C@@H](CO)[C@H](c3ccc(-c4ccccc4)cc3)[C@@H]2C1,-0.0073
COc1ccc(C#Cc2ccc([C@H]3[C@H]4CN(C(=O)Cc5ccncc5)CCCCN4[C@H]3CO)cc2)cc1,-3.5*
C/C=C/c1ccc([C@H]2[C@H](CO)N3CCCCN(C(=O)Cc4cccnc4)C[C@@H]23)cc1,-1.1
O=C(Cc1ccccc1)N1CC2(C1)[C@H](c1ccccc1)[C@H](CO)N2Cc1cccc(Cl)c1,-1.7
O=C(Cc1ccccn1)N1CCCCN2[C@H](CO)[C@@H](c3ccc(C#Cc4ccccc4)cc3)[C@H]2C1,-0.97
SMILES,IDE exosite FP
O=C(O)[C@@H]1[C@@H](CO)[C@@H]2Cn3c(ccc(C4=CCCCC4)c3=O)[C@H]1N2C(=O)Cc1ccccn1,0.84
COc1ccc(C#Cc2ccc([C@H]3[C@@H](CO)N4CCCCN(C(=O)Cc5cccnc5)C[C@H]34)cc2)cc1,-1.3
O=C1CNC[C@H]2[C@H](c3ccc(Br)cc3)[C@@H](CO)N12,-0.15
O=C(Cc1ccccn1)N1CCCCN2[C@H](C1)[C@H](c1ccc(-c3ccccc3)cc1)[C@@H]2CO,-2.4
O=C(Cc1cccnc1)N1CCCCN2[C@H](CO)[C@@H](c3ccc(/C=C/c4ccccc4)cc3)[C@H]2C1,-9.4*
COc1ccc(C#Cc2ccc([C@@H]3[C@H]4CN(C(=O)Cc5ccncc5)CCCCN4[C@H]3CO)cc2)cc1,-0.35
CC(C)CC#Cc1ccc([C@@H]2[C@H](CO)N3CCCCN(C(=O)Cc4ccccn4)C[C@@H]23)cc1,3.5
C/C=C/c1ccc([C@@H]2[C@@H](CO)N3CCCCN(C(=O)Cc4cccnc4)C[C@@H]23)cc1,0.079
O=C(Cc1cccnc1)N1CCCCN2[C@@H](CO)[C@@H](c3ccc(C#CC4CCCC4)cc3)[C@@H]2C1,0.5
COc1ccc(-c2ccc([C@@H]3[C@@H](CO)N4CCCCN(C(=O)Cc5ccccc5)C[C@H]34)cc2)cc1,1.4
COc1ccc(-c2ccc([C@@H]3[C@@H](CO)N4CCCCN(C(=O)Cc5ccncc5)C[C@H]34)cc2)cc1,-0.41
O=C(Cc1ccccn1)N1CCCCN2[C@H](CO)[C@@H](c3ccc(C#Cc4ccccc4)cc3)[C@@H]2C1,-4.9*
N#Cc1cccc(-c2ccc([C@H]3[C@@H](CO)N4CCCCN(C(=O)Cc5cccnc5)C[C@H]34)cc2)c1,-0.22
COc1ccc(C#Cc2ccc([C@H]3[C@@H](CO)N4CCCCN(C(=O)Cc5ccncc5)C[C@@H]34)cc2)cc1,-4.8*
O=C(Cc1ccccn1)N1CCCCN2[C@H](C1)[C@@H](c1ccc(Br)cc1)[C@@H]2CO,-0.067
COc1ccc(-c2ccc([C@@H]3[C@H]4CN(C(=O)Cc5ccccc5)CCCCN4[C@H]3CO)cc2)cc1,3.5
N#Cc1ccc(-c2ccc([C@@H]3[C@H](CO)N4CCCCN(C(=O)Cc5ccccc5)C[C@@H]34)cc2)cc1,1.4
COC(=O)[C@@H]1[C@@H](CO)[C@@H]2Cn3c(ccc(-c4cccc(F)c4)c3=O)[C@H]1N2Cc1ccncc1,-0.19
COc1ccc(-c2ccc([C@@H]3[C@H](CO)N4CCCCN(C(=O)Cc5ccccc5)C[C@@H]34)cc2)cc1,-3.1*
N#Cc1cccc(-c2ccc([C@@H]3[C@H]4CN(C(=O)Cc5ccccc5)CCCCN4[C@H]3CO)cc2)c1,3.9
CCCC#Cc1ccc([C@H]2[C@@H](CO)N3CCCCN(C(=O)Cc4ccccn4)C[C@@H]23)cc1,4
CCCC#Cc1ccc([C@@H]2[C@H](CO)N3CCCCN(C(=O)Cc4ccccn4)C[C@@H]23)cc1,-2
O=C(Cc1ccccn1)N1CCCCN2[C@H](C1)[C@@H](c1ccc(-c3ccccc3F)cc1)[C@@H]2CO,-4.5*
C/C=C/c1ccc(C2[C@@H]3CN(Cc4cccc(F)c4)C[C@H]2N3)cc1 (stereo partly specified),3.4
O=C(Cc1ccccc1)N1CCCCN2[C@H](CO)[C@@H](c3ccc(C#Cc4ccccc4)cc3)[C@H]2C1,0.71
COc1cccc(-c2ccc([C@H]3[C@@H](CO)N4CCCCN(C(=O)Cc5ccncc5)C[C@@H]34)cc2)c1,1.1
CC(C)CC#Cc1ccc([C@@H]2[C@@H](CO)N3CCCCN(C(=O)Cc4ccccn4)C[C@@H]23)cc1,5.1
O=C(Cc1ccccc1)N1CCCCN2[C@H](CO)[C@@H](c3ccc(-c4ccccc4)cc3)[C@@H]2C1,0.45
C/C=C/c1ccc([C@H]2[C@@H](CO)N3CCCCN(C(=O)Cc4cccnc4)C[C@H]23)cc1,-0.57
C/C=C/c1ccc([C@H]2[C@H]3CN(C(=O)Cc4cccnc4)CCCCN3[C@H]2CO)cc1,1.2

# High-throughput results: PubChem BioAssay, Broad Institute
